Data as given in PubChem BioAssay.
Where “and” joins values, the source holds several entries; their conditions need not be identical. Identical values can stand only once. Results filed as inconclusive are left out. Calls of active or inactive are those of the source.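 How the source made its calls, unless noted: active means compounds killing one labelled cell type while sparing the other, by normalised counts and ratio limits, not self-fluorescent; inactive means the rest.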

Key:
[1] = differential killing of epithelial or mesenchymal cells, primary screen, imaging, PC-3E GFP, TEM4-18 mCherry, co-culture (AID 1345086); details: imaging cell counts, at 1 µM; for red/green cell ratio (normalised): actives lie on both sides, counts scaled to control wells, 1 = unselective;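 on all read-outs here: cells exposed to compound for 72 h before imaging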;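 on red/green cell ratio (normalised): normalised mesenchymal count divided by normalised epithelial count so high means epithelial killing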
[2] = growth inhibition of DIPG glioma cells, dose response, cell-based, SU-DIPG-XVII, MIPE5.0, CellTiter-Glo, qHTS (AID 1347060; cut-off not given, nearly all actives have AC50 up to about 26 µM;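 on AC50: cells exposed to compound for 48 hours before viability readout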); details: SU-DIPG-XVII viability, CellTiter-Glo ATP luminescence
[3] = growth inhibition of DIPG glioma cells, dose response, cell-based, JHH-DIPG-1, MIPE4.0, CellTiter-Glo, qHTS (AID 1347062; cut-off not given, nearly all actives have AC50 up to about 27 µM;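 on AC50: cells exposed to compound for two days before readout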); details: JHH-DIPG-1 viability, CellTiter-Glo ATP luminescence
[4] = growth inhibition of DIPG glioma cells, dose response, cell-based, SU-DIPG-XIII, MIPE5.0, CellTiter-Glo, qHTS (AID 1347064; cut-off not given, nearly all actives have AC50 up to about 23 µM;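 on AC50: cells exposed to compound for 48 hours before the viability read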); details: SU-DIPG-XIII viability, CellTiter-Glo ATP luminescence
[5] = growth inhibition of DIPG glioma cells, dose response, cell-based, SU-DIPG-IV, MIPE4.0, CellTiter-Glo, qHTS (AID 1347063; cut-off not given, nearly all actives have AC50 up to about 30 µM;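 further: compound exposure lasted 48 hours before the viability readout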); details: SU-DIPG-IV viability, CellTiter-Glo ATP luminescence
[6] = growth inhibition of DIPG glioma cells, dose response, cell-based, SU-DIPG-XIII, MIPE4.0, CellTiter-Glo, qHTS (AID 1347061; cut-off not given, nearly all actives have AC50 up to about 37 µM;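 further: cells exposed to compound for 48 hours before readout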); details: SU-DIPG-XIII viability, CellTiter-Glo ATP luminescence
[7] = tested on: Aerobactin synthetase IucA (Klebsiella pneumoniae); test: IucA aerobactin synthetase inhibitors, biochemical, Tocris library, absorbance (AID 1345561; call rule not given here;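 further: 100% = enzyme without compound and 0% = no enzyme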); details: purified IucA enzyme assay, absorbance (OD) read-out; stronger effect = lower value;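 tested at 8 µM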
[8] = measured here: epithelial PC-3E GFP cell survival
[9] = measured here: mesenchymal TEM4-18 mCherry cell survival

**Q.** What does the source list for CC/C(=C(/CC)c1ccc(O)cc1)c1ccc(O)cc1?
**A.** red/green cell ratio (normalised) [1]: 1.15 (inactive); normalised cell number [1, 8]: 1.1; normalised cell number [1, 9]: 1.27; outcome [2]: inactive; outcome [3]: inactive; outcome [4]: inactive

**Q.** For COc1ccnc(CS(=O)c2nc3ccc(OC(F)F)cc3[nH]2)c1OC (stereo not given), which red/green cell ratio (normalised) [1] is on record?
**A.** 1.07 (inactive)

**Q.** And the normalised cell number [1, 8]?
**A.** 1.3

**Q.** And the normalised cell number [1, 9]?
**A.** 1.4

**Q.** And the outcome [2]?
**A.** inactive

**Q.** And the outcome [3]?
**A.** inactive

**Q.** And the outcome [5]?
**A.** inactive

**Q.** And the outcome [4]?
**A.** inactive

**Q.** For Cc1cc2cc3c(C)cc(=O)oc3c(C)c2o1, which red/green cell ratio (normalised) [1] is on record?
**A.** 0.99 (inactive)

**Q.** What about the normalised cell number [1, 8] of the same molecule?
**A.** 1.05

**Q.** And the normalised cell number [1, 9]?
**A.** 1.04

**Q.** And the outcome [2]?
**A.** inactive

**Q.** What about the AC50 [5] of the same molecule?
**A.** 20.9 µM (active)

**Q.** And the outcome [4]?
**A.** inactive

**Q.** Which red/green cell ratio (normalised) [1] does the source give for CC(=O)Oc1ccccc1C(=O)O here?
**A.** 0.84 (inactive)

**Q.** And the normalised cell number [1, 8]?
**A.** 1.28

**Q.** And the normalised cell number [1, 9]?
**A.** 1.08

**Q.** What about the outcome [2] of the same molecule?
**A.** inactive

**Q.** And the outcome [3]?
**A.** inactive

**Q.** What about the outcome [5] of the same molecule?
**A.** inactive

**Q.** Which red/green cell ratio (normalised) [1] does the source give for C1CCC(C(CC2CCCCN2)C2CCCCC2)CC1 (stereo not given) here?
**A.** 0.98 (inactive)

**Q.** And the normalised cell number [1, 8]?
**A.** 1.13

**Q.** And the normalised cell number [1, 9]?
**A.** 1.11

**Q.** And the AC50 [2]?
**A.** 7.42 µM (active)

**Q.** And the AC50 [3]?
**A.** 9.35 µM (active)

**Q.** What about the AC50 [5] of the same molecule?
**A.** 20.9 µM (active)

**Q.** What about the AC50 [4] of the same molecule?
**A.** 11.8 µM (active)

**Q.** Which red/green cell ratio (normalised) [1] does the source give for Nc1ccc(S(=O)(=O)Nc2ccnn2-c2ccccc2)cc1 here?
**A.** 0.85 (inactive)

**Q.** What about the normalised cell number [1, 8] of the same molecule?
**A.** 1.05

**Q.** What about the normalised cell number [1, 9] of the same molecule?
**A.** 0.9

**Q.** And the outcome [6]?
**A.** inactive

**Q.** And the outcome [3]?
**A.** inactive

**Q.** And the outcome [5]?
**A.** inactive

**Q.** For COc1ccc2c(c1)c(CC(=O)OCC(=O)O)c(C)n2C(=O)c1ccc(Cl)cc1, which red/green cell ratio (normalised) [1] is on record?
**A.** 0.77 (inactive)

**Q.** What about the normalised cell number [1, 8] of the same molecule?
**A.** 1.18

**Q.** And the normalised cell number [1, 9]?
**A.** 0.91

**Q.** And the outcome [6]?
**A.** inactive

**Q.** What about the outcome [3] of the same molecule?
**A.** inactive

**Q.** What about the outcome [5] of the same molecule?
**A.** inactive

**Q.** With NCCCCCC(=O)O as the molecule, how does the red/green cell ratio (normalised) [1] read?
**A.** 0.92 (inactive)

**Q.** What about the normalised cell number [1, 8] of the same molecule?
**A.** 1.31

**Q.** What about the normalised cell number [1, 9] of the same molecule?
**A.** 1.21

**Q.** What about the outcome [6] of the same molecule?
**A.** inactive

**Q.** What about the outcome [3] of the same molecule?
**A.** inactive

**Q.** And the outcome [5]?
**A.** inactive

**Q.** What about the outcome [4] of the same molecule?
**A.** inactive

**Q.** What does the source list for CS(=O)(=O)c1ccc([C@@H](O)[C@@H](CO)NC(=O)C(Cl)Cl)cc1?
**A.** red/green cell ratio (normalised) [1]: 0.94 (inactive); normalised cell number [1, 8]: 1.12; normalised cell number [1, 9]: 1.06; outcome [6]: inactive; outcome [3]: inactive; outcome [5]: inactive

**Q.** Which red/green cell ratio (normalised) [1] does the source give for CC(C)COCC(CN(Cc1ccccc1)c1ccccc1)N1CCCC1 (stereo not given) here?
**A.** 1.11 (inactive)

**Q.** And the normalised cell number [1, 8]?
**A.** 1.06

**Q.** What about the normalised cell number [1, 9] of the same molecule?
**A.** 1.18

**Q.** What about the AC50 [2] of the same molecule?
**A.** 20.9 µM (active)

**Q.** And the AC50 [4]?
**A.** 14.8 µM (active)

**Q.** Which red/green cell ratio (normalised) [1] does the source give for Nc1nc(=S)c2[nH]cnc2[nH]1 here?
**A.** 1.29 (inactive)

**Q.** And the normalised cell number [1, 8]?
**A.** 0.83

**Q.** What about the normalised cell number [1, 9] of the same molecule?
**A.** 1.07

**Q.** And the AC50 [2]?
**A.** 0.59 µM (active)

**Q.** What about the AC50 [3] of the same molecule?
**A.** 0.833 µM (active)

**Q.** And the AC50 [5]?
**A.** 7.43 µM (active)

**Q.** And the AC50 [4]?
**A.** 2.35 µM (active)

**Q.** For OC[C@H]1O[C@@H](Oc2ccc(O)cc2)[C@H](O)[C@@H](O)[C@@H]1O, which red/green cell ratio (normalised) [1] is on record?
**A.** 1.05 (inactive)

**Q.** What about the normalised cell number [1, 8] of the same molecule?
**A.** 1.15

**Q.** What about the normalised cell number [1, 9] of the same molecule?
**A.** 1.21

**Q.** And the outcome [6]?
**A.** inactive

**Q.** What about the outcome [3] of the same molecule?
**A.** inactive

**Q.** What about the outcome [5] of the same molecule?
**A.** inactive

**Q.** Which results are given for CC(C)(Sc1cc(C(C)(C)C)c(O)c(C(C)(C)C)c1)Sc1cc(C(C)(C)C)c(O)c(C(C)(C)C)c1?
**A.** red/green cell ratio (normalised) [1]: 1.01 (inactive); normalised cell number [1, 8]: 1.14; normalised cell number [1, 9]: 1.16; outcome [6]: inactive; outcome [3]: inactive; outcome [5]: inactive

**Q.** With CCOC(=O)[C@H](CCc1ccccc1)N[C@@H](C)C(=O)N1CCC[C@H]1C(=O)O as the molecule, how does the red/green cell ratio (normalised) [1] read?
**A.** 0.88 (inactive)

**Q.** What about the normalised cell number [1, 8] of the same molecule?
**A.** 1.12

**Q.** And the normalised cell number [1, 9]?
**A.** 0.99

**Q.** And the outcome [6]?
**A.** inactive

**Q.** And the outcome [3]?
**A.** inactive

**Q.** What about the outcome [5] of the same molecule?
**A.** inactive

**Q.** What about the outcome [4] of the same molecule?
**A.** inactive

**Q.** With CCCOc1ccc2nc(NC(=O)OC)[nH]c2c1 as the molecule, how does the red/green cell ratio (normalised) [1] read?
**A.** 1.06 (inactive)

**Q.** What about the normalised cell number [1, 8] of the same molecule?
**A.** 0.2

**Q.** What about the normalised cell number [1, 9] of the same molecule?
**A.** 0.21

**Q.** And the AC50 [2]?
**A.** 0.372 µM (active)

**Q.** What about the outcome [6] of the same molecule?
**A.** inactive

**Q.** What about the AC50 [4] of the same molecule?
**A.** 0.661 µM (active)

**Q.** With C[C@H]1c2cccc(O)c2C(O)=C2C(=O)[C@]3(O)C(O)=C(C(N)=O)C(=O)[C@@H](N(C)C)[C@@H]3[C@@H](O)[C@@H]21 as the molecule, how does the red/green cell ratio (normalised) [1] read?
**A.** 1.48 (inactive)

**Q.** And the normalised cell number [1, 8]?
**A.** 1.06

**Q.** And the normalised cell number [1, 9]?
**A.** 1.57

**Q.** What about the outcome [6] of the same molecule?
**A.** inactive

**Q.** And the outcome [3]?
**A.** inactive

**Q.** Which results are given for COc1cc2c(N3CCN(C(=O)Nc4ccc(OC(C)C)cc4)CC3)ncnc2cc1OCCCN1CCCCC1?
**A.** red/green cell ratio (normalised) [1]: 1.13 (inactive); normalised cell number [1, 8]: 1.09; normalised cell number [1, 9]: 1.23; outcome [2]: inactive; outcome [6]: inactive; outcome [4]: inactive

**Q.** For Nc1ccc(S(=O)(=O)Nc2ccccn2)cc1, which red/green cell ratio (normalised) [1] is on record?
**A.** 1.49 (inactive)

**Q.** What about the normalised cell number [1, 8] of the same molecule?
**A.** 0.99

**Q.** And the normalised cell number [1, 9]?
**A.** 1.47

**Q.** What about the outcome [6] of the same molecule?
**A.** inactive

**Q.** And the outcome [3]?
**A.** inactive

**Q.** Which red/green cell ratio (normalised) [1] does the source give for S=P(N1CC1)(N1CC1)N1CC1 here?
**A.** 0.99 (inactive)

**Q.** And the normalised cell number [1, 8]?
**A.** 1.06

**Q.** And the normalised cell number [1, 9]?
**A.** 1.06

**Q.** What about the AC50 [2] of the same molecule?
**A.** 20.9 µM (active)

**Q.** And the outcome [3]?
**A.** inactive

**Q.** What about the outcome [4] of the same molecule?
**A.** inactive

**Q.** Which outcome [2] does the source give for C[N+]1(C)[C@@H]2CC(OC(=O)[C@H](CO)c3ccccc3)C[C@H]1[C@@H]1O[C@@H]12 (stereo not given in full) here?
**A.** inactive

**Q.** What about the outcome [6] of the same molecule?
**A.** inactive

**Q.** And the outcome [3]?
**A.** inactive

**Q.** What about the outcome [5] of the same molecule?
**A.** inactive

**Q.** And the outcome [4]?
**A.** inactive

**Q.** With Cc1cccc(N(C)C(=S)Oc2ccc3ccccc3c2)c1 as the molecule, how does the red/green cell ratio (normalised) [1] read?
**A.** 1.19 (inactive)

**Q.** And the normalised cell number [1, 8]?
**A.** 1.22

**Q.** And the normalised cell number [1, 9]?
**A.** 1.46

**Q.** And the outcome [3]?
**A.** inactive

**Q.** What about the outcome [4] of the same molecule?
**A.** inactive

**Q.** Which outcome [4] does the source give for C[C@]12CC[C@@H]3c4ccc(O)cc4CC[C@H]3[C@@H]1C[C@@H](O)[C@@H]2O here?
**A.** inactive

**Q.** Which red/green cell ratio (normalised) [1] does the source give for CCn1cc(C(=O)O)c(=O)c2cc(F)c(N3CCNC(C)C3)c(F)c21 (stereo not given) here?
**A.** 1.03 (inactive) and 0.91 (inactive)

**Q.** What about the normalised cell number [1, 8] of the same molecule?
**A.** 1.03 and 1.1

**Q.** What about the normalised cell number [1, 9] of the same molecule?
**A.** 1.07 and 1

**Q.** And the outcome [3]?
**A.** inactive

**Q.** What about the outcome [5] of the same molecule?
**A.** inactive

**Q.** And the outcome [4]?
**A.** inactive

**Q.** For NC(N)=N/N=C/c1c(Cl)cccc1Cl, which remaining activity [7] is on record?
**A.** 99.1% (inactive)

**Q.** What does the source list for CC(=O)N(O)CCCCCNC(=O)CCC(=O)N(O)CCCCCNC(=O)CCC(=O)N(O)CCCCCN?
**A.** red/green cell ratio (normalised) [1]: 1.51 (inactive); normalised cell number [1, 8]: 1.1; normalised cell number [1, 9]: 1.67; AC50 [4]: 7.42 µM (active)

**Q.** For C#C[C@]1(O)CC[C@H]2[C@@H]3CCc4cc(O)ccc4[C@H]3CC[C@@]21C, which AC50 [2] is on record?
**A.** 16.6 µM (active)

**Q.** What about the outcome [4] of the same molecule?
**A.** inactive
